These results are taken from ChEMBL document CHEMBL3433997, “St. Jude Leishmania screening dataset” (2016).

Molecules are shown by their SMILES.

This assay has as its target Glucose transporter (Leishmania mexicana) (UniProt O61059). Briefly: ST_JUDE_LEISH: Cytotoxicity at 2uM final concentration against transgenic Leishmania Mexicana promastigotes LmGT2 that are glucose transport deficient and complemented with the L. Mexicana glucose transporter 2. Activity is measured by DNA content using SYBR green in vitro. It is filed as functional.
With `Fc1ccccc1COc1ccc(Nc2ncnc3ccc(I)cc23)cc1Cl`, the inhibition is 4.67%.
The same measure for `COc1ccc(-c2ccc(NC(=O)c3cccc(Cl)c3)cc2)cc1CNC(C)C`: 1.96%; for `CCC(C)NS(=O)(=O)c1ccc2nc(Nc3ccc(C)cc3)n(C3CCCCC3)c2c1` (stereo not given): 3.35%.
Under `CCOC(=O)NC1=NC(C)(C)N(OCCCOc2cc(Cl)c(Cl)cc2Cl)C(NC(=O)OCC)=N1` stands 1.36%; under `O=C(NCCN1CCCC1)c1cc(-c2ccc(Cl)c(O)c2)c(-c2ccncc2)o1`, 0.49%; under `CCCCCC(=O)N1CCOC(CCN2CCC(c3ccccc3)CC2)(c2ccc(Cl)c(Cl)c2)C1` (stereo not given), 0.92%.
Under `O=C(Nc1cccc(-c2nn3ccccc3c2-c2ccnc(Nc3ccccc3)n2)c1)c1cc(F)ccc1F` stands -2.21%.
`N#Cc1ccc2c(c1)CN(CCCCNC(=O)c1ccc(-c3ccccc3)cc1)CC2`: the inhibition amounted to 3.99%.
The same measure for `CN1CCC(N2CCN(Cc3cccc(-c4ccc(-c5nc6cc(F)ccc6[nH]5)cc4)c3)CC2)CC1`: 2.66%; for `CC1(C)CCC(C)(C)c2c1ccc(C1CCN(CCCCNC(=O)c3ccc(-c4ccc(C#N)cc4)cc3)CC1)c2OCC(N)=O`: 4.33%; for `FC(F)(F)c1ccc2[nH]c(-c3ccc(-c4cccc(CNCCc5cccnc5)c4)s3)nc2c1`: 4.6%.
Under `O=C(NC1CCN(c2ccnc3ccccc23)C1)c1ccc(OC(F)(F)F)cc1` (stereo not given) stands 2.7%; under `CCCCCN1CCCN(Cc2cccc(NC(=O)c3ccc4ccccc4c3)c2)CC1`, 4.95%; under `O=C(/C=C/c1ccc(F)cc1)NC1CCC(CCN2CCc3ccccc3CC2)CC1` (stereo not given), 2.76%.
As to `Cn1cc(C2CCN(CCCCNC(=O)c3ccc(-c4ccc(C(F)(F)F)cc4)c(CO)c3)CC2)c2ccccc21`, the inhibition was 2.35%.
The same measure for `Cc1cc(N)c2cc(NC(=O)c3cc(C(F)(F)F)cc(C(F)(F)F)c3)ccc2n1`: 0.8%; for `COc1cc2nc(-c3ccc(Br)cc3)cc(N)c2cc1OC`: 29.1%; for `O=C(Nc1ccccc1)Nc1ccc(-n2ccc(C(F)(F)F)n2)cc1`: -0.06%.
In the case of `COc1ccc2nccc(N3CCN(CCNCc4ccc5c(n4)NC(=O)CS5)CC3)c2c1`, the inhibition was determined as 0.44%.
Take `CCOc1ccc2c(=NN=Cc3cccc(F)c3)cc(C)[nH]c2c1`: the inhibition was 2.7%.
Under `Cc1ccc(NC(=O)C2CCC2)cc1-c1ccc(C(=O)NCC2CC2)cc1` stands 0.3%; under `COC(=O)c1cc(NC(=O)Nc2ccc(Cn3ncc(N4CCCNCC4)c(Cl)c3=O)cc2)cc(C(=O)OC)c1`, 1.92%.
Under `C=CCNC(=O)CCCNC(=N)N` stands -0.35%.
The same measure for `CCOC(=O)C1=C(C)N=c2sc(=Cc3cc(Cl)ccc3O)c(=O)n2C1c1cc(OC)c(OC)cc1Br` (stereo not given): 11.5%.
As for `CCOc1ccc(CCC(=O)O)cc1OCC`, the inhibition is 2.88%.
As for `COc1ccc2nccc([C@@H](O)CN3CCC(NCc4nc5c(cc4F)SCC(=O)N5)C(F)C3)c2c1` (stereo not given in full), the inhibition was found to be 4.51%.
Regarding `CN1CCN(c2cc(-c3cccnc3)nc(-c3ccncc3)n2)CC1`, the inhibition worked out at 3.57%.
The same measure for `CCCCN(CCCC)/C(=N/c1cccc(Cl)c1Cl)Nc1ccc(C#N)cc1O`: -4.06%.
Under `CCN(CCN(C)C)Cc1ccc(-c2ccc(NS(=O)(=O)c3cccc4cccnc34)cc2)cc1` stands 6.11%; under `N#Cc1ccccc1Sc1ccccc1C(=O)Nc1ccc2ccccc2n1`, 7.12%; under `CCOc1cc(NC(=O)Nc2ccnc3ccccc23)cc(OC)c1`, 7.94%.
Consider `CCN(CC)CCN(Cc1ccc(-c2ccc(C(F)(F)F)cc2)cc1)C(=O)Cn1c(SCc2ccc(F)cc2)cc(=O)c2ccccc21`, for which the inhibition was found to be 1.57%.
The same measure for `O=C(NCCCCCN1CCC(c2c[nH]c3ccccc23)CC1)Nc1ccc(I)c(Cl)c1`: 5.92%.
The same measure for `O=C(NC1CCN(CC2(c3ccccc3F)CCCC2)CC1)c1cc[nH]n1`: 1.89%; for `CC(C)(C)CC(C)(C)c1ccc(O)c(C(=O)Nc2cccc([N+](=O)[O-])c2)c1`: 1.44%; for `CCCN(CCC)CCCN(CCCN(CCC)CCC)c1cc(C)nc(Nc2ccc(Cl)cc2)n1`: 2.52%.
Under `Cc1ccccc1C1CCN(C2CCC(NC(=O)/C=C/c3c(F)ccc(F)c3F)CC2)CC1` (stereo not given) stands 2.13%.
As for `CN(Cc1ccc(-c2ccc(C(F)(F)F)cc2)cc1)C(=O)Cn1c(CCc2cccc(F)c2F)nc(=O)c2ccc(N3CCN(CCN4CCCCC4)CC3)nc21`, the inhibition was determined as 3.71%.
The same measure for `COc1ccc(OCc2ccccn2)c(C2CCN(CCCCNC(=O)c3ccc(NC(=O)c4ccc(Cl)cc4)cc3)CC2)c1`: -2.76%; for `CN(CCO)Cc1cccc(-c2ccc(NC(=O)c3cccc(C#N)c3)cc2)c1`: -2.56%.
